# Data: PubChem BioAssay
# Activity calls are given as the source filed them.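 The calls were made as follows, unless noted: active = fluorescence slope after compound addition differing from the mean of all screened samples at 99.7% confidence, in either direction; inactive = the rest.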
# Key:
# [1] = inhibitors of TNFa-induced NFkB p65 translocation, primary screen, imaging, HUVEC, MLSMR starter and 10KST1 sets (AID 438;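 active = inhibition above 20% together with a positive visual image hit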;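 also: compound added about 3h40 before a 20 min TNFalpha stimulation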;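 as to inhibition: signal is the nuclear over cytoplasmic p65 intensity ratio per well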); details: HUVEC TNFa-induced p65 nuclear translocation; cell count: measured here: nuclei count (cytotoxicity indicator), at 2.08 µM; inhibition: at 2 µM, stronger effect = higher value, 0% TNFa-plus-vehicle, 100% no-TNFa wells
# [2] = reduction of polyQ htt aggregates in cells – imaging, exon1htt(103Q)mCFP cells, high-content imaging, primary screen (AID 483;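 active = visual image review flags a hit and inhibition of aggregation exceeds 20%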;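 also: compound exposure lasted 3 days before fixation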;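 as to nuclei count: percent of the per-plate median nuclei count of sample wells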); details: exon1htt(103Q)mCFP cell line, aggregate imaging, at 2 µM; inhibition of aggregation: stronger effect = higher value; nuclei count: measured here: cell count, toxicity
# [3] = endothelial E-selectin expression blockers – imaging, HUVEC, immunofluorescence, MLSMR starter and 10KST1 sets, primary screen (AID 487;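 active = visually confirmed hit in the image check and inhibition above 20%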;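 as to inhibition: signal is fraction of cell area covered by stained E-selectin grains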;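 as to nuclei count: 100% = median nuclei count of all wells on the same plate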); details: HUVEC TNFalpha-induced E-selectin immunofluorescence imaging, at 2 µM; inhibition: stronger effect = higher value; nuclei count: measured here: cell number, toxicity
# [4] = target: Voltage-gated potassium channel subunit beta-2 (Rattus norvegicus) (UniProt P62483); assay: inhibitors of rat Kvbeta2 reductase activity – biochemical, NADPH fluorescence, primary screen (AID 622;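 active = fluorescence slope higher than the sample average by over 3 SD, cut at about -0.22 in these data, passing the limit was not always enough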;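 also: slope of raw intensity against log time taken from 70 to 1610 s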); details: recombinant KvBeta, 4-cyanobenzaldehyde reduction, at 10 µM, stronger effect = higher value
# [5] = target: Voltage-gated potassium channel subunit beta-2 (Rattus norvegicus) (UniProt P62483); assay: enhancers of rat Kvbeta2 NADPH turnover – biochemical, NADPH fluorescence, primary screen (AID 623;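 active = NADPH fluorescence slope more negative than the mean of all samples by about 3 SD, 99.7% confidence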;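 also: fluorescence intensity change per second fitted from 20 to 320 s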); details: Recombinant KvBeta, NADPH fluorescence decrease slope, 10 min; at 10 µM; stronger effect = lower value
# [6] = target: Alpha-2C adrenergic receptor (Homo sapiens) (UniProt P18825); assay: compounds altering alpha2C-coupled GIRK flux – cell-based, HEK293 alpha2C/GIRK1/2, thallium flux, primary screen (AID 624); details: thallium flux BTC fluorescence, at 10 µM, actives lie on both sides;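 also: slope of fluorescence ratio to pre-addition baseline per second over 15 to 24 s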
# [7] = blockers of RIG-like receptor reporter activation – cell-based, Sendai virus stimulus, luciferase, 10K MLSCN set, TLR/RLR signaling modifier project, primary screen (AID 602276;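 active = inhibition at or above 50% at 10 µM; inactive = inhibition below 50%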;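 also: firefly luciferase from ISG56 promoter only with Renilla not read in this screen; 0% = Sendai virus plus DMSO and 100% = medium plus DMSO without virus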); details: HEK293 RL24 IRF3 luciferase reporter, at 10 µM, stronger effect = higher value
# [8] = TLR3 IRF3 reporter activation blockers – cell-based, poly I:C stimulus, luciferase, 10K MLSCN set, primary screen (AID 602277;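 active = inhibition of the reporter signal at or above 50%; inactive = inhibition below 50%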); details: HEK293-TLR3 RL24 IRF3 luciferase reporter, at 10 µM, stronger effect = higher value
# Chain of Alpha-2C adrenergic receptor (Homo sapiens) (P18825 whole entry, looked up): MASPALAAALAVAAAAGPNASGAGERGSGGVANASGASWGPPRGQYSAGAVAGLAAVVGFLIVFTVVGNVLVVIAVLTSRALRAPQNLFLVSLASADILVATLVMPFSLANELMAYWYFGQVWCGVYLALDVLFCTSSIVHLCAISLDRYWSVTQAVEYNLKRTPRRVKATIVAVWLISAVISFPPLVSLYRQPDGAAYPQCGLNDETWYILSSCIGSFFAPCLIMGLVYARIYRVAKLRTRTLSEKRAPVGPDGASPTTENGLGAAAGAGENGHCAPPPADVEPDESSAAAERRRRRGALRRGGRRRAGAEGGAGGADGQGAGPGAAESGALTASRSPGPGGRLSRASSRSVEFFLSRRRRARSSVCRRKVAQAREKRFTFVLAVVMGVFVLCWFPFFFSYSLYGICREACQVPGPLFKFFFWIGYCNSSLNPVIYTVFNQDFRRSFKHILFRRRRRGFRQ
# Chain of Voltage-gated potassium channel subunit beta-2 (Rattus norvegicus) (P62483 whole entry, looked up): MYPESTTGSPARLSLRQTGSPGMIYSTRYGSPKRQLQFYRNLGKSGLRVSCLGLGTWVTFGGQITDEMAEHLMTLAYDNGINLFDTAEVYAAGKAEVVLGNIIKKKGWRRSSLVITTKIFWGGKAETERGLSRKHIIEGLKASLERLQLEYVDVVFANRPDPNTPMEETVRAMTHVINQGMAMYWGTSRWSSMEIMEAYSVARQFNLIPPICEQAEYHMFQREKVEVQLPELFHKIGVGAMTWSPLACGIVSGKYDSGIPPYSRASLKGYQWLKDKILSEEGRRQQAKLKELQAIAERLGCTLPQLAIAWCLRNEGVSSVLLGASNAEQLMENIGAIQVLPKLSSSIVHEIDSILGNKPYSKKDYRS
SMILES,cell count [1],inhibition [1],inhibition of aggregation [2],nuclei count [2],inhibition [3],nuclei count [3],fluorescence slope [4],NADPH fluorescence slope [5],slope [6],inhibition [7],inhibition [8]
O=C1CC(Cc2ccccc2)C(=O)N1CCCn1ccnc1 (stereo not drawn),429,-4.9% (inactive),10.8% (inactive),100%,36.4% (inactive),102%,-0.346 (inactive),-6e-05 (inactive),0.00527 (inactive),17.7% (inactive),25% (inactive)
COc1cc(C2CC(=O)NC3=C2C(=O)CC(C)(C)C3)ccc1O (stereo not drawn),380,-2.2% (inactive),6.5% (inactive),101%,2.8% (inactive),105%,-0.41 (inactive),-4.2e-05 (inactive),0.00203 (inactive),1.82% (inactive),16.2% (inactive)
Cc1ccc(CSC2=NCCN2C(=O)c2ccco2)cc1,661,1.3% (inactive),-14.6% (inactive),106%,-11.6% (inactive),115%,-0.613 (inactive),-1.3e-05 (inactive),0.00684 (inactive),-0.0387% (inactive),0.194% (inactive)
CCCCC(=O)NCCNc1nc2c(c(=O)n(C)c(=O)n2C)n1Cc1ccccc1,555,-6.3% (inactive),-14.2% (inactive),105%,28.6% (inactive),106%,-0.615 (inactive),-5.2e-06 (inactive),0.00636 (inactive),15.2% (inactive),24.6% (inactive)
CC1=C(C(=O)OC2CCCCCC2)C(c2ccc(C)o2)C2=C(CCCC2=O)N1 (stereo not drawn),420,3.9% (inactive),-10% (inactive),102%,-22.9% (inactive),108%,-0.572 (inactive),-2e-05 (inactive),0.00508 (inactive),-8.61% (inactive),-19.9% (inactive)
O=C(Sc1nnnn1C1CCCCC1)c1cccs1,242,13.8% (inactive),7.4% (inactive),91.3%,-291% (inactive),129%,-0.317 (inactive),1.5e-05 (inactive),0.00618 (inactive),15.9% (inactive),13.5% (inactive)
CCC(C)(C)n1nnnc1C(c1cc2cc(OC)ccc2[nH]c1=O)N1CCc2ccccc21 (stereo not drawn),411,-18.4% (inactive),9.8% (inactive),100%,-14.8% (inactive),116%,-0.592 (inactive),-4.5e-05 (inactive),0.0033 (inactive),14.9% (inactive),29.5% (inactive)
CCN(CC)CCn1c2ccccc2c2nc(C)sc21,613,-3.3% (inactive),-5% (inactive),98.7%,34% (inactive),86.3%,-0.622 (inactive),-3.9e-06 (inactive),0.00718 (inactive),16.1% (inactive),21.2% (inactive)
CCOC(=O)Nc1cc(OC)c(OC)cc1Cc1nccc2cc(OC)c(OC)cc12,444,-1.8% (inactive),-1.2% (inactive),111%,-20.1% (inactive),173%,-0.532 (inactive),4.5e-06 (inactive),0.00447 (inactive),-7.98% (inactive),5.89% (inactive)
O=C(c1ccc(Br)o1)N1CCN(c2ccc3nnc(-c4ccccc4)n3n2)CC1,634,-0.5% (inactive),3% (inactive),80.7%,-91.9% (inactive),120%,-0.602 (inactive),-3.4e-05 (inactive),0.00664 (inactive),-4.83% (inactive),-337% (inactive)
C=CCc1ccccc1OCCCCN1CCCC1,750,-8% (inactive),9.9% (inactive),87.9%,-10.4% (inactive),114%,-0.497 (inactive),-3.1e-05 (inactive),0.00605 (inactive),-11.7% (inactive),19.4% (inactive)
Cc1cccc(CCNC(=O)C2CCCN(S(=O)(=O)c3cnc[nH]3)C2)c1 (stereo not drawn),518,16.1% (inactive),21.6% (inactive),89.8%,-107% (inactive),107%,-0.523 (inactive),6.1e-06 (inactive),0.0065 (inactive),30.1% (inactive),8.46% (inactive)
CCCOc1cccc(C(=O)N(Cc2ccco2)C2CCS(=O)(=O)C2)c1 (stereo not drawn),378,1.7% (inactive),-7.9% (inactive),100%,-94.2% (inactive),112%,-0.442 (inactive),-3.3e-05 (inactive),0.00536 (inactive),2.23% (inactive),-2.97% (inactive)
CCN(Cc1nc2ccccc2c(=O)[nH]1)Cc1cc(=O)oc2cc(C)c(C)cc12,288,6.6% (inactive),0.4% (inactive),107%,-33.2% (inactive),126%,-0.435 (inactive),-4.6e-05 (inactive),0.00456 (inactive),5.41% (inactive),8.19% (inactive)
O=C(CSc1nnc(NC(=O)C2CCC2)s1)NC1CC1,488,0.8% (inactive),-8.1% (inactive),66.2%,-90.7% (inactive),106%,-0.313 (inactive),-4.2e-05 (inactive),0.00536 (inactive),0.495% (inactive),-3.07% (inactive)
Cc1ccccc1Nc1cc2ccccc2c(=O)[nH]1,481,-12.2% (inactive),-19.5% (inactive),102%,-35% (inactive),98.8%,-0.17 (inactive),1.6e-05 (inactive),0.00385 (inactive),-7.13% (inactive),20.8% (inactive)
CN1CCC(NC(=O)c2cccs2)CC1,575,8.5% (inactive),-27.2% (inactive),88.6%,-16.6% (inactive),112%,-0.547 (inactive),-5e-05 (inactive),0.00687 (inactive),8.43% (inactive),33.8% (inactive)
NC(=O)COC(=O)c1ccc(S(=O)(=O)N2CCCCCC2)cc1,449,-7.8% (inactive),6.3% (inactive),104%,-17.6% (inactive),116%,-0.348 (inactive),-6.2e-05 (inactive),0.00701 (inactive),11% (inactive),14% (inactive)
Cc1ccccc1-n1c(SCc2c(C)noc2C)nnc1-c1ccncc1,741,-2.4% (inactive),-10.7% (inactive),103%,-87% (inactive),115%,-0.304 (inactive),-5.4e-05 (inactive),0.00424 (inactive),6.71% (inactive),30.2% (inactive)
CC1=C(C(=O)OC(C)C)C(c2ccccn2)n2ncnc2N1 (stereo not drawn),751,-0.6% (inactive),-35.6% (inactive),79.5%,-75.2% (inactive),110%,-0.569 (inactive),-3e-05 (inactive),0.00699 (inactive),0.999% (inactive),30.5% (inactive)
O=P(O)(CCc1ccccc1)CN1CCCCC1,446,-6.3% (inactive),-8.7% (inactive),100%,-137% (inactive),108%,-0.419 (inactive),5e-05 (inactive),0.00723 (inactive),-8.42% (inactive),-0.191% (inactive)
CC(=O)N(C(C)=O)c1c(C#N)c(C)n(-c2ccccc2)c1C(=O)c1ccccc1,430,8.5% (inactive),4.6% (inactive),102%,24.1% (inactive),110%,-0.503 (inactive),-3.8e-05 (inactive),0.00413 (inactive),27% (inactive),26.6% (inactive)
CCOC(=O)c1sc2nc(NC(=O)C3CCCCC3)sc2c1C,570,-0.8% (inactive),4.6% (inactive),92.9%,19.5% (inactive),96%,-0.533 (inactive),-2.5e-05 (inactive),0.00612 (inactive),-10.3% (inactive),-9.22% (inactive)
Cc1nn(-c2ccccc2)c(C)c1/C=N/O,739,-3.9% (inactive),-3.1% (inactive),93.7%,25% (inactive),94.2%,-0.446 (inactive),2.9e-05 (inactive),0.00603 (inactive),-8.9% (inactive),-14.8% (inactive)
COC(=O)Nc1ccc(NC(C)=O)cc1,398,-4.4% (inactive),20.9% (inactive),82.1%,6.8% (inactive),94.6%,-0.493 (inactive),6e-05 (inactive),0.00538 (inactive),-9.94% (inactive),-5.16% (inactive)
O=C(O)CCn1[nH]c(=O)ccc1=O,172,6.8% (inactive),37% (active),67.3%,-3% (inactive),84.3%,-0.562 (inactive),1.7e-06 (inactive),0.0053 (inactive),21.4% (inactive),18% (inactive)
O=C1c2ccccc2C(=O)N1CC(O)Cn1nnc2ccccc21 (stereo not drawn),480,-22.3% (inactive),-0.2% (inactive),116%,-47.9% (inactive),99.5%,-0.521 (inactive),-4.1e-05 (inactive),0.00496 (inactive),3.12% (inactive),4.4% (inactive)
O=C(c1ccco1)N1CCN(c2cccc(Cl)c2)CC1,665,-1.9% (inactive),5.4% (inactive),115%,24.2% (inactive),91.6%,-0.507 (inactive),-7.7e-05 (inactive),0.00406 (inactive),-26.6% (inactive),-76.9% (inactive)
